The results in this text go back to PubChem BioAssay (NCATS).

Values without a mark were called inactive. Inconclusive results are not listed. Calls of active or inactive are those of the source. Unless noted, the call rests on the fitted dose curve; in most records, active means well fitted curve in the direction sought with a large enough effect; inconclusive means small, poorly fitted or top-dose-only effect, or another doubt; inactive means no such curve, though single readings can be large; an effect the other way counts as inactive or inconclusive.

For test [1], the target named is Lysosomal acid glucosylceramidase (Homo sapiens) (UniProt P04062). Briefly: Glucocerebrosidase-p2 (AID 348; in the data active means potency below about 10 µM; further: potency means the concentration at half of the fitted maximal effect). As to conditions: purified GBA, blue fluorogenic substrate, 40 min. Summed up:
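Normal human glucocerebrosidase (0.2 nM) with blue fluorogenic substrate (80 uM final) in citrate/phosphate pH 5.9 with 10mM sodium taurocholate, 0.01% tween-20; 40 min RT, NaOH/glycine stop; fluorescence Ex 365/Em 440; AC50 from a titration from 0.6 nM upwards.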

The nature of test [2]: AP1 Signaling Pathway (AID 357; active means well fitted curve in either direction with a large enough effect, not every such curve was filed as active;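 further: ME-180 reporter cells stimulated with EGF at its EC50 level; on the % scale 0 is the no-effect control and ±100 the full control effect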). As to conditions: ME-180 AP-1-bla reporter, EGF-induced, beta-lactamase ratio, 5 h; at 7.69 µM (top of the series) unless noted. In outline:
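First, ME-180 AP-1-bla cells were cultured overnight at 37 °C in low-serum Opti-MEM. Next, titrated compounds with EC50 EGF were incubated 5 hours. Finally, CCF4 was added for 2.5 hours and the 460/530 nm ratio recorded.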

Test [3] addresses Cytochrome P450 1A2 (Homo sapiens) (UniProt P05177). Briefly: p450-cyp1a2 (AID 410; calls by dose curve; further: potency means the concentration at half of the fitted maximal effect). As to conditions: recombinant CYP1A2, luciferin-ME demethylation, luminescence; series mostly up to 57 µM. Summed up:
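20nM CYP1A2, 100uM Luciferin-ME (=Km), 100mM KPO4; cpd 10 min RT; +NADPH regen, 60 min RT; stop/detect 20 min; luminescence. Normalized to furafylline 57 uM = full inhibition.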

A short description of test [4]: NFAT Signaling Pathway (AID 444; active means well fitted curve in either direction with a large enough effect, not every such curve was filed as active;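 further: carbachol stimulus at about its EC50 of 1 µM final; on the % scale 0 is the no-effect control and ±100 the full control effect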). As to conditions: Jurkat NFAT-bla M1, carbachol, beta-lactamase ratio, 5 h; at 7.69 µM (top of the series) unless noted. In outline: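 Read-out: CCF4 FRET ratio (460 nm/530 nm) after 1 h RT dye loading, used for %activity and AC50 from titration series. Cells: Jurkat NFAT-β-lactamase/M1 line, treated with compound plus 1 uM carbachol for 5 h, 37 °C.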

Test [5] can be described thus: Stat Signaling Pathway (AID 446; active means well fitted curve in either direction with a large enough effect, not every such curve was filed as active;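 further: ME-180 cervical cancer cells given 40 pM IL-6 alongside compound; SIE-controlled beta-lactamase reporter measured as 460/530 nm FRET emission ratio; on the % scale 0 is the no-effect control and ±100 the full control effect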). The note with it: ME-180 SIE beta-lactamase reporter, IL-6 stimulated, 5 h; at 7.69 µM (top of the series) unless noted. Summed up:
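Normalization used AC90 stimulation (300 pM IL-6) and AC90 inhibition (125 nM pan-JAK inhibitor at 40 pM IL-6). The underlying signal is SIE-driven beta-lactamase in ME-180 cells after 5 h IL-6 exposure with compound.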

Test [6] has as its target Glucocorticoid receptor (Homo sapiens) (UniProt P04150). Briefly: GR-GFP Redistribution (AID 450;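 active means compounds whose dose series gives a full or clear partial fitted curve of increased nuclear translocation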; further: potency means the concentration at half of the fitted maximal effect). As to conditions: U2OS GR-GFP nuclear translocation, laser cytometry, 2 h.
Test [7] has the same target. Briefly: GR-EFC Redistribution (AID 451; calls by dose curve; further: potency means the concentration at half of the fitted maximal effect). As to conditions: CHO-K1 GR-EFC translocation, beta-gal luminescence, 2 h. Summed up: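 Translocation of GR-ED fusion to nuclear EA restores b-gal, read by luminescence after 1 h room-temperature detection. Engineered CHO-K1 biosensor cells, 1,000/well, exposed 2 h at 37 C to titrations up to 46 uM final.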
The target of test [8] is Mitogen-activated protein kinase 10 (Mus musculus) (UniProt Q61831). Description: JNK3 AlphaScreen Assay (AID 530; active means well fitted curve in either direction with a large enough effect, not every such curve was filed as active;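 further: kinase came from lysate of stimulated human HepG2 cells; signal reports phosphorylation of biotinylated GST-cJun 1-79 at Ser73 with 10 µM ATP; on the % scale 0 is the no-effect control and ±100 the full control effect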). The note with it: JNK3 lysate, c-Jun phosphorylation; series mostly up to 57.1 µM. In outline: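 Kinase buffer: 20 mM Tris-HCl pH 7.6, 10 mM MgCl2, 1 mM DTT, 0.1 mM Na3VO4, 0.01% Tween-20; ATP 10 uM. Substrate biotin-GST-cJun(1-79), enzyme from activated HepG2 lysates. Detection by Ser73 phospho-antibody AlphaScreen.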
A general note: Bead proximity is the source of the signal in Alpha formats.

The target in test [9] is Cytochrome P450 3A4 (Homo sapiens) (UniProt P08684). Briefly: qHTS Assay for Activators of Cytochrome P450 3A4 (AID 885). Further: nearly all actives have a fitted effect of over 65% in size. The note with it: recombinant CYP3A4, Luciferin-PPXE luminescence, 60 min; series mostly up to 57.1 µM. In outline: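 Human CYP3A4 dealkylates Luciferin-PPXE to luciferin, which luciferase detection converts to light. Substrate was at its KM (25uM), buffer 200mM KPO4, reaction 60 min at RT.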
On the technique in general: qHTS replaces the single test concentration by a dilution series.

Test [10] concerns the target Cytochrome P450 2D6 (Homo sapiens) (UniProt P10635). Briefly: qHTS Assay for Inhibitors and Substrates of Cytochrome P450 2D6 (AID 891). Further: potency means the concentration at half of the fitted maximal effect; nearly all actives have a fitted effect of over 60% in size. The note with it: recombinant CYP2D6, luciferin-ME EGE luminescence; series mostly up to 57.1 µM. In outline: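 Luminescent read-out of luciferin formed by 5 nM human CYP2D6 demethylating 30 uM Luciferin-ME EGE (Km level) over 60 min at room temperature after NADPH regeneration addition. Data normalized to full inhibition by 1.43 uM quinidine.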

In test [11] the target is Dual specificity protein kinase CLK4 (Homo sapiens) (UniProt Q9HAZ1). Description: qHTS Assay for Inhibitors of CDC-like Kinase 4 (Kinase-Glo Assay) (AID 1770). Further: nearly all actives have a fitted effect of over 65% in size. Further: potency means the concentration at half of the fitted maximal effect. As to conditions: recombinant Clk4, Kinase-Glo ATP depletion luminescence; series mostly up to 66.7 µM. Summed up:
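Clk4 25 nM, RS peptide 100 uM, ATP 1 uM, pH 7.5 Tris, 10 mM MgCl2, 2.5 mM DTT; 4.5 h RT; ATP depletion read by Kinase-Glo luminescence.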

For test [12] the target is unchanged. Briefly: qHTS Assay for Inhibitors of CDC-like Kinase 4 (ADP-Glo Assay) (AID 1771). Further: nearly all actives have a fitted effect of over 70% in size. Further: potency means the concentration at half of the fitted maximal effect. The note with it: recombinant CLK4, ADP-Glo luminescence; series mostly up to 80 µM. Summed up: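 25 nM Clk4, 100 uM RS peptide, 1 uM ATP (final); 2 mM MgCl2, 0.5 mM EGTA, 2.5 mM DTT, 0.01% Triton X-100; 1 hr RT. ADP-Glo readout: ATP depletion 45 min, conversion/luciferase 30 min, luminescence.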

Test [13] has the same target. Description: qHTS Assay for Inhibitors of CDC-like Kinase 4 (ADP-FP Assay) (AID 1795). Further: nearly all actives have a fitted effect of over 60% in size. Further: potency means the concentration at half of the fitted maximal effect. As to conditions: Transcreener ADP fluorescence polarization; series mostly up to 50 µM. In outline: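 Kinase activity was followed as ADP output, converted from fluorescence polarization with a calibration curve. Reactions ran one hour at low ATP (1 uM) with RS peptide substrate.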

The nature of test [14]: Primary qHTS for small molecule stabilizers of the endoplasmic reticulum resident proteome: Secreted ER Calcium Modulated Protein (SERCaMP) assay (AID 1508630). Further: on the % scale 0 is the no-effect control and ±100 the full control effect. The note with it: SH-SY5Y GLuc-SERCaMP (Gaussia luciferase released on ER calcium loss) secretion, thapsigargin, luminescence; series mostly up to 38.4 µM. In outline: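 The SH-SY5Y reporter protocol was run at 3 concentrations up to 38.3 uM (primary) or 11 concentrations (follow-up): 16 h compound, 100 nM thapsigargin for 4 h, then extracellular luciferase luminescence.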

In test [15] the target is Ubiquitin carboxyl-terminal hydrolase 1 (Homo sapiens) (UniProt O94782). Briefly: Inhibitors of USP1/UAF1: Pilot qHTS (AID 504865).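 Further: rhodamine fluorescence freed from ubiquitin-rhodamine substrate followed over time; top concentration of the series differs between compounds; on the % scale 0 is the no-effect control and ±100 the full control effect; nearly all actives have a fitted effect of over 35% in size.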 The note with it: purified USP1/UAF1, Ub-rhodamine cleavage fluorescence; series mostly up to 54.9 µM. In outline:
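Enzyme-free wells gave the negative control, while test wells held 1nM USP1/UAF1 preincubated with compound for 15 min at room temperature. Ub-Rho at 150nM final started the reaction, and fluorescence at 480/540 nm was recorded kinetically.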

Test [16] deals with 3',5'-cyclic-AMP phosphodiesterase 4B (Homo sapiens) (UniProt Q07343). Briefly: qHTS Assay for Inhibitors of PDE-IV (AID 607; active means well fitted activation curve with a large enough effect in the main read-out, with a control signal flat, not every such curve was filed as active; further: potency means the concentration at half of the fitted maximal effect). As to conditions: HEK293 ACTOne CNG channel cells, membrane potential fluorescence; series mostly up to 22.9 µM. Summed up:
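HEK293 ACTOne cells with CNG channel (1000/well), endogenous PDE4; membrane potential dye, compounds up to 22.9 uM final. Fluorescence Ex 535/Em 590; RO 20-1724 (100 uM final) as reference.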

For test [17], the target named is Cytochrome P450 3A4 (Homo sapiens) (UniProt P08684). Description: qHTS Assay for Inhibitors and Substrates of Cytochrome P450 3A4 (AID 884). Further: potency means the concentration at half of the fitted maximal effect; nearly all actives have a fitted effect of over 50% in size. The note with it: recombinant CYP3A4, Luciferin-PPXE luminescence; series mostly up to 57.1 µM. In outline:
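Luminescent readout of luciferin produced by CYP3A4 (20 nM) dealkylation of Luciferin-PPXE, 25 uM (its KM). NADPH-driven reaction ran 60 min at RT after 10 min compound preincubation; data scaled to 57 uM ketoconazole as 100% inhibition.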

In test [18] the target is Cytochrome P450 2C19 (Homo sapiens) (UniProt P33261). Description: qHTS Assay for Inhibitors and Substrates of Cytochrome P450 2C19 (AID 899). Further: potency means the concentration at half of the fitted maximal effect; nearly all actives have a fitted effect of over 60% in size. As to conditions: recombinant CYP2C19, luciferin-H EGE luminescence; series mostly up to 57.1 µM. Summed up: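 Luminescence readout of luciferin formed from 10uM Luciferin-H EGE (KM level) by 5 nM CYP2C19 in 50mM KPO4. 60 min NADPH-driven reaction at 37C after 10 min compound preincubation; data scaled to 57uM ketoconazole inhibition.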

Test [19] in a line: qHTS Assay for Identification of Small Molecule Agonists for Hypoxia Response Element Signaling Pathway (AID 914; active means well fitted activation curve with a large enough effect in the signal ratio, with a control signal flat, not every such curve was filed as active; the % refers to the signal ratio; further: potency means the concentration at half of the fitted maximal effect). The note with it: ME-180 (cervical carcinoma) HRE-bla reporter, beta-lactamase ratio, CoCl2, 17 h; activation: hits give high values. Summed up: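 qHTS titration; ME-180 HRE-bla cells; EC50 CoCl2 co-treatment, 17 h at 37 degrees Celsius; CCF4 dye, ex 405nm, em 460nm and 530nm; %Activity from ratio; AC50.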

Glucocorticoid receptor (Homo sapiens), sequence (P04150 whole entry, looked up, the tested form may be a part): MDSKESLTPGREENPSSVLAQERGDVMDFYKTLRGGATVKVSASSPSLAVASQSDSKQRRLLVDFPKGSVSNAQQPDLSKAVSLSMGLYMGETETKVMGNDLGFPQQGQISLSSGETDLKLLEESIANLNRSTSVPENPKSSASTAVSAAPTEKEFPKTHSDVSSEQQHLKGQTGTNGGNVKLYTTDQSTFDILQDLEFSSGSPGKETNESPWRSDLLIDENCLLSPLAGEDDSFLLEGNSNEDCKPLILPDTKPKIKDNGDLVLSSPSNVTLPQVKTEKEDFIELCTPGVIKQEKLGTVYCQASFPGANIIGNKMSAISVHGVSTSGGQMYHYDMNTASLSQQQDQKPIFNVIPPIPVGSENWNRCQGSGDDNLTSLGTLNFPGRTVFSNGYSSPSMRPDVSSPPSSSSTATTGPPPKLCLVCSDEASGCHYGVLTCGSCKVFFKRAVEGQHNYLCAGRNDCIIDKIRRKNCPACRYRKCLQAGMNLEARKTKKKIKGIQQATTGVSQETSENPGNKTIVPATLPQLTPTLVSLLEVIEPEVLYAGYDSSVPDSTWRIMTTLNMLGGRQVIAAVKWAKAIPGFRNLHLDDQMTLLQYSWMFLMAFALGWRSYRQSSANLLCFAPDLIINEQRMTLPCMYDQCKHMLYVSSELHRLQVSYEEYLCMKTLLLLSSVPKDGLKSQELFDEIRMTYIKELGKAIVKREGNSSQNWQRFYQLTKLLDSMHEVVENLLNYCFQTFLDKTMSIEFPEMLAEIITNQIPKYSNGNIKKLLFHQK
Cytochrome P450 1A2 (Homo sapiens), sequence (P05177 whole entry, looked up): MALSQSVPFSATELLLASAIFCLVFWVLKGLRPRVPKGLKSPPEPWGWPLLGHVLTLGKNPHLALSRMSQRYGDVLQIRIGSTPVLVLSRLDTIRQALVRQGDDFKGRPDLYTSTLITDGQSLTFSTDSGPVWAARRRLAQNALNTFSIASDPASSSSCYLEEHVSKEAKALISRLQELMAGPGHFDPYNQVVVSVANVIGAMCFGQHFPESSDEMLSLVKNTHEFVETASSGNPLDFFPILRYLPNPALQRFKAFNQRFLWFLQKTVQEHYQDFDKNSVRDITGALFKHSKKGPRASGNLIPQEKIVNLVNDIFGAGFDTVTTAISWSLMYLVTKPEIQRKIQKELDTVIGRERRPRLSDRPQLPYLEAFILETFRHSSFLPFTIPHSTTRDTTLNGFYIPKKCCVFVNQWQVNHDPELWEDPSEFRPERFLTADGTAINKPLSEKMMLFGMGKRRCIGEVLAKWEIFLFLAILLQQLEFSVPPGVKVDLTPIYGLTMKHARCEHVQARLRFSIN
Cytochrome P450 3A4 (Homo sapiens), sequence (P08684 whole entry, looked up): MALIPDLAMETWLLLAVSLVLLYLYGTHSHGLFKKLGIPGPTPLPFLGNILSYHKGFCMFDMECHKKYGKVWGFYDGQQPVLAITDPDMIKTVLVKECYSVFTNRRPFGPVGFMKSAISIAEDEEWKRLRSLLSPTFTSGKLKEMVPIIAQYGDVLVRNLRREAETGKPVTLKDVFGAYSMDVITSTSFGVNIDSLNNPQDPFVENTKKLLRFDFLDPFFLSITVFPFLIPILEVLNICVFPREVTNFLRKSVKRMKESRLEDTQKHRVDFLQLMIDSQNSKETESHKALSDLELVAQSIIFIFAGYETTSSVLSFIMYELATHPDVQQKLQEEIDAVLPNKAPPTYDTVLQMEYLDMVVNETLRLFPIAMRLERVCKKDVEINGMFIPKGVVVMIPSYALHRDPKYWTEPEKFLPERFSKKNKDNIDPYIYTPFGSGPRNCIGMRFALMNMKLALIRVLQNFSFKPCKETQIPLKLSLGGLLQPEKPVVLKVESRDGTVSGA
Dual specificity protein kinase CLK4 (Homo sapiens), sequence (Q9HAZ1 whole entry, looked up): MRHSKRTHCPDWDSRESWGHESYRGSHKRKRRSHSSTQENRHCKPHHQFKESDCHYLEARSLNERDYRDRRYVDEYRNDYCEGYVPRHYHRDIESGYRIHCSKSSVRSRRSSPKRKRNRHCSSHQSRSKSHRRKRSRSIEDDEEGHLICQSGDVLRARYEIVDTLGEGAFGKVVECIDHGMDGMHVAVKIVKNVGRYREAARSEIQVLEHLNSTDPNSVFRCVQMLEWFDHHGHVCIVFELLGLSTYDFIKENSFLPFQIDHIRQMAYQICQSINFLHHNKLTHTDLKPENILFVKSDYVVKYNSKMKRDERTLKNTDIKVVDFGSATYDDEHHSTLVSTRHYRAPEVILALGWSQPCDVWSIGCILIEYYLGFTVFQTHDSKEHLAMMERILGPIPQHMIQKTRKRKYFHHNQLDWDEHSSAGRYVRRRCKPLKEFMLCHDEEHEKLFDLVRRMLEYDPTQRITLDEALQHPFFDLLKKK
Lysosomal acid glucosylceramidase (Homo sapiens), sequence (P04062 whole entry, looked up): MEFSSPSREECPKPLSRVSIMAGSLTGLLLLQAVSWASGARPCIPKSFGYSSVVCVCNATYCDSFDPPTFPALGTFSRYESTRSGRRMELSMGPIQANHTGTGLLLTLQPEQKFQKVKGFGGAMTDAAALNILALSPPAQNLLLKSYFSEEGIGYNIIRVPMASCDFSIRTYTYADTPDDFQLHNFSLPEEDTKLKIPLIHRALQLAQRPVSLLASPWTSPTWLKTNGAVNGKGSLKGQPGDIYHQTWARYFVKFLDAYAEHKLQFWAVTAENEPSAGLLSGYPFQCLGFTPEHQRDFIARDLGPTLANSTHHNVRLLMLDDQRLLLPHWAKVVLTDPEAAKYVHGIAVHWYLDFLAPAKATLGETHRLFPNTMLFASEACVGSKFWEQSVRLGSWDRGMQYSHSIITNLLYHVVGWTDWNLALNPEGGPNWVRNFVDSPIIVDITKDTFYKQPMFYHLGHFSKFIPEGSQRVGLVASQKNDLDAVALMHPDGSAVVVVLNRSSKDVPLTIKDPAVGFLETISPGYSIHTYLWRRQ
Ubiquitin carboxyl-terminal hydrolase 1 (Homo sapiens), sequence (O94782 whole entry, looked up): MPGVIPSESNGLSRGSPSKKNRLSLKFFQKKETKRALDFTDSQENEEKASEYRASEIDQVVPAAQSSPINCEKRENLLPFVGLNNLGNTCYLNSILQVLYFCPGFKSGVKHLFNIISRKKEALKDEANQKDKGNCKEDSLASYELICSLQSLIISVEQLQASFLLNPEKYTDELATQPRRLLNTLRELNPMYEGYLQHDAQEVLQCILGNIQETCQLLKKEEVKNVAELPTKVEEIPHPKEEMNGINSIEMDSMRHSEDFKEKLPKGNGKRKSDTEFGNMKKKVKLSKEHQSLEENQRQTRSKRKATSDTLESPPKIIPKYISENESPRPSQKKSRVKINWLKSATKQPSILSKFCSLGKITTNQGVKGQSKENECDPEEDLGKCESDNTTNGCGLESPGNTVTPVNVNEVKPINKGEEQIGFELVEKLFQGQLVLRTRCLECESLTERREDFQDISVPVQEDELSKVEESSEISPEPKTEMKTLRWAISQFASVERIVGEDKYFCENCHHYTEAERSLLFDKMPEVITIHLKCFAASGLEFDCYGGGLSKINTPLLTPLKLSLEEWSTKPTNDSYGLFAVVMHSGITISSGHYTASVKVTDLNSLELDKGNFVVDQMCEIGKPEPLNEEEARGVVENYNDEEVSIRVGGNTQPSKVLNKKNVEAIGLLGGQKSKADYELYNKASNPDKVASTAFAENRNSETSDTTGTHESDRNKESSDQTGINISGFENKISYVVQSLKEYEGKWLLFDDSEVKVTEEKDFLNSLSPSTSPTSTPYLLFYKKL
3',5'-cyclic-AMP phosphodiesterase 4B (Homo sapiens), sequence (Q07343 whole entry, looked up): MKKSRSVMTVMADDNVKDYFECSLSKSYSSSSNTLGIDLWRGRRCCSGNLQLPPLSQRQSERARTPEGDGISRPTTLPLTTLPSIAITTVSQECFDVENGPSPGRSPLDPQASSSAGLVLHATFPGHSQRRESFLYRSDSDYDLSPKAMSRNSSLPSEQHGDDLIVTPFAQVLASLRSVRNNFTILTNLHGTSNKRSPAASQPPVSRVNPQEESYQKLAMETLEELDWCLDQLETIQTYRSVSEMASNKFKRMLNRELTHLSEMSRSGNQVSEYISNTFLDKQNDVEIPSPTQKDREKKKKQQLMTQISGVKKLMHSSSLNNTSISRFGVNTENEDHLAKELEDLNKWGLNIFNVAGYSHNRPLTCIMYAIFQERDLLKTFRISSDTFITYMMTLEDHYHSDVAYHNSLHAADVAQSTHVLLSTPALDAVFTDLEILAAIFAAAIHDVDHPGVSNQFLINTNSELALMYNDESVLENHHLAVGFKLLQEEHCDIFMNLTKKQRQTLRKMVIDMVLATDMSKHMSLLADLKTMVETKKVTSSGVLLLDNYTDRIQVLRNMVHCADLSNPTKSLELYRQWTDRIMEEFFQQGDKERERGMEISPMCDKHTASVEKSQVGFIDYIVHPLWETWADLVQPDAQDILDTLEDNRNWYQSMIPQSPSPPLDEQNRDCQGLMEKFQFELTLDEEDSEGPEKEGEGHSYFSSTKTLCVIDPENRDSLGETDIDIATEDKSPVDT
Cytochrome P450 2D6 (Homo sapiens), sequence (P10635 whole entry, looked up): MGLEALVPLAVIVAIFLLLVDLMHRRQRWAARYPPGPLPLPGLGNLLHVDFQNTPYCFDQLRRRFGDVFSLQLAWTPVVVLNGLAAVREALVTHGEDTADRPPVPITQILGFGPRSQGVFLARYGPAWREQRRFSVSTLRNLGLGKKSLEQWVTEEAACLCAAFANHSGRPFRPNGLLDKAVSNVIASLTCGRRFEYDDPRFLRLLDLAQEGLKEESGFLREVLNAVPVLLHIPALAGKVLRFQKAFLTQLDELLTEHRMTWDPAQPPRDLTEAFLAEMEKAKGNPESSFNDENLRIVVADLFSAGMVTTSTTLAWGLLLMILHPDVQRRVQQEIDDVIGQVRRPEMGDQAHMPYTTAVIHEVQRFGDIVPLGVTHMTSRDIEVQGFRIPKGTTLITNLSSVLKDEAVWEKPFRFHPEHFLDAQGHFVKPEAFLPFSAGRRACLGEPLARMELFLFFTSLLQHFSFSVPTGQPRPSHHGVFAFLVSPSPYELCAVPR

`N#Cc1cccc(-c2nccc(NCc3ccccc3)n2)c1`: the Potency is > 11.4 µM in test [1]; 0.501 µM (active) in [3]; > 46 µM in test [6]; > 46 µM in test [7]; 7.94 µM (active) in test [10]; 14.1 µM (active) in test [11]. Besides, the results for the Potency in [12] and in test [13] were 14.1 µM (active) and 15.8 µM (active), respectively. The activity change, negative = inhibition in test [2] was -20.8%; in [4], 13.6%. For the same compound, the activity, negative = inhibition in [5] was -6.24%. Moreover, the Potency entry in test [8] and in test [9] was “inactive” in each case. Also, in test [14], the outcome was inactive.

On to `CCNc1ncc2nc(-c3ccc(F)cc3)c(=O)n(C[C@H]3CCCO3)c2n1`, for which the Potency was > 11.4 µM in [1], 1.26 µM (active) in [3], > 9.22 µM in [6] and > 46 µM in test [7]. Further, the activity change, negative = inhibition in [2] is -0.226%; in test [4], 12.6%. The Potency result in test [8], in test [11], in test [12], in test [13] and in [15] was “inactive” each time. Also, the outcome in [14] was inactive.

Turning to `N#Cc1cccc(-c2nccc(-n3ccnc3)n2)c1`, the Potency is > 11.4 µM in test [1]; 0.2 µM (active) in [3]; > 46 µM in [6]; > 46 µM in test [7]; 2.51 µM (active) in test [17]; 7.94 µM (active) in [18]. In addition, the values for the Potency in test [11], in [12] and in [13] were 8.91 µM (active), 10 µM (active) and 12.6 µM (active), respectively. The activity change, negative = inhibition in test [2] is 10.7%. In [5], the activity, negative = inhibition was 4.18%. Further, the Potency entry in test [8], in test [16], in test [9] and in test [15] was “inactive” in each case. For the same compound, in test [14], the outcome was inactive.

In the case of `COCCn1c(=O)c(-c2ccc(F)cc2)nc2cnc(N(C)C)nc21`, the Potency in test [1] is > 11.4 µM; in [3], 2 µM (active); in test [6], > 9.22 µM; in [7] it was > 46 µM; in test [16], 1.58 µM (active). Also, the activity change, negative = inhibition in test [2] was -1.02%; in test [4], 10.7%. Besides, the Potency result in test [11], in test [12], in test [13] and in test [15] was “inactive” each time. In addition, the result in test [14] was inactive.

`N#Cc1ccccc1-c1ccc2ncnc(NC3CC3)c2c1`: the Potency in [1] is > 11.4 µM; in [3], 0.1 µM (active); in test [6], > 46 µM; in test [7], > 46 µM; in test [17], 2 µM (active); in test [11], 6.31 µM (active). In addition, the figures for the Potency in [12] and in [13] were 5.62 µM (active) and 7.08 µM (active), respectively. In addition, the activity change, negative = inhibition in [2] is -12.1%; in test [4], 21.2%. For the same compound, the Potency result in [8], in test [9] and in test [15] was “inactive” throughout. In addition, the outcome in test [14] was inactive.

With `O=c1c(-c2ccc(Cl)cc2)nc2cnc(Nc3ccccc3)nc2n1C[C@H]1CCCO1`, the Potency in [1] was > 11.4 µM; in test [3] it was 12.6 µM (active); in [6], > 9.22 µM; in test [7], > 46 µM; in test [19] it was 0.126 µM (active). In addition, the activity change, negative = inhibition in test [2] is -8.65%; in test [4], -7.53%. Besides, the Potency entry in test [8], in test [11], in test [12], in test [13] and in [15] was “inactive” each time. Besides, the outcome in test [14] was inactive.

For `COc1ccc(CNc2ccnc(-c3ccccc3OC)n2)c(OC)c1`, the Potency was > 11.4 µM in test [1]; 5.01 µM (active) in test [3]; > 46 µM in test [6]; > 46 µM in test [7]; 6.31 µM (active) in test [17]; 3.98 µM (active) in [10]. In addition, the figures for the activity change, negative = inhibition in test [2] and in [4] were 3.33% and -9.22%, respectively. The activity, negative = inhibition in [5] was 1.07%. Besides, the Potency entry in [8], in test [9], in test [11], in [12] and in test [13] was “inactive” throughout. The outcome in test [14] was inactive.
